Assay results: PubChem BioAssay (NCATS)
Inconclusive results are not listed. A number with no mark means an inactive call. Calls of active or inactive are those of the source. The call rests on the fitted dose curve; in most records, active means well fitted cell-killing curve with a large enough effect; inconclusive means small, poorly fitted or top-dose-only effect, or effect the other way; inactive means no such curve, though single readings can be large or run the other way.
Potency means the concentration at half of the fitted maximal effect.

Experiment: Viability qHTS for spleen associated tyrosine kinase inhibitor (SYKi) drug resistant MV4-11 cells (AID 1963824); further: nearly all actives have a fitted effect of over 35% in size
Details: SYKi-resistant MV4-11 viability, CellTiter-Glo, 72 h; series mostly up to 45 µM; viability, % of control: at the top concentration
How it was run: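 CellTiter-Glo luminescence, read 10 min after reagent addition, reports viability after a 72 hr compound exposure. Cells are an MV4-11 line made resistant to SYK inhibition, seeded at 500 per well onto compound-containing plates.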
In the case of C/C=C(\C)C(=O)O[C@H]1C=C(CO)C(=O)[C@H](OC(C)=O)[C@H]1C(C)C, the Potency is reported as 1.8 µM (active).
For C=C[C@@H]1[C@H](O[C@@H]2O[C@H](CO)[C@@H](O)[C@H](O)[C@H]2O)OC=C(C(=O)O)[C@H]1CCOC(=O)/C=C/c1ccc(O)c(O)c1, the “viability, % of control” value was 67.3% [at 17.3 µM].
For CC1=C[C@H](O)[C@H]2C(C)(C)CCC[C@]2(C)[C@@]1(O)CO, the Potency was 4.11 µM (active).
For CCc1cnn2c(NCc3ccc[n+]([O-])c3)cc(N3CCCCC3CCO)nc12 (stereo unspecified), the Potency was 0.0065 µM (active).
For CCN(Cc1cc(Nc2nc(C)cn3c(-c4cn[nH]c4)cnc23)sn1)C(C)(C)CO, the Potency was 0.0082 µM (active).
With C=C1C(=C/C=C2\CCC[C@]3(C)[C@@H]([C@H](C)/C=C/[C@@H](O)C4CC4)CC[C@@H]23)C[C@@H](O)C[C@@H]1O the Potency was 0.188 µM (active).
For COc1cc(O)c2c(c1)/C=C/C[C@H](O)[C@H](O)C(=O)/C=C\C[C@H](C)OC2=O, the Potency was 0.259 µM (active).
With Nc1nc2c(nc(Br)n2[C@@H]2O[C@@H]3COP(=O)(O)O[C@H]3[C@H]2O)c(=O)[nH]1 the “viability, % of control” value was 92.1%.
With CCCNCCOc1ccc(NC(=O)c2c[nH]c3c2C(=O)CCC3)cc1F the Potency was 2.91 µM (active).
With C/C=C(/COC(=O)/C(C)=C/C)C(=O)OC/C=C/c1ccc(OC)cc1 the Potency was 12.8 µM (active).
Compound COC1CC(OC2CCC3(C)C(=CCC4C3CCC3(C)C(C(C)O)CCC43O)C2)OC(C)C1OC1OC(C)C(OC2OC(COC3OC(COC4OC(CO)C(O)C(O)C4O)C(O)C(O)C3O)C(O)C(O)C2O)C(OC)C1O (stereo unspecified) has a viability, % of control of 97.1% [at 9.25 µM].
